Experimental findings from ChEMBL document CHEMBL3988442, “University of Dundee, Small-Polar-MMV Screening Library” (2021) are described below.

In all, about 53,000 compounds went through this assay and about 900 (1.7%) showed an effect of 50% or more. The list comes from a sample in which strong results are over-represented; it also holds similar structures and randomly drawn compounds.

In the assay the test system is Mycobacterium tuberculosis. The experiment in a line: Cornell - Phenotypic assay to identify agents that inhibit growth of Mycobacterium tuberculosis. The format is functional. Also noted: scale not given: direction of the effect not stated beside the values. The settings on record: 10 mM as filed; unlikely as a test dose.
Turning to `Cc1ccc(S(=O)(=O)N(C)CC(N)=O)c(Cl)c1`, the “Percent Effect” value came to 18.08%.

Regarding `CC(Nc1cccc(COCc2ccco2)c1)C(=O)NC(N)=O` (stereo not drawn), the “Percent Effect” value is reported as 25.61%.

On to `CN[C@@H]1CCC[C@@H](Oc2ccccc2Oc2ccc(C)cc2)[C@@H]1O`, for which the “Percent Effect” value is recorded as 74.11%.

For `CC1(C)CC(=O)c2cnc3nc(N4CCCC4)[nH]c(=O)c3c2C1`, the “Percent Effect” value stood at 23.1%.

As to `CCCn1nnnc1COc1ccc(C(=O)OC)cc1OC`, the “Percent Effect” value amounted to 7.789%.

As to `CC(C)N1CC[C@@](C)(O)[C@H](n2ccc(=O)[nH]c2=O)C1`, the “Percent Effect” value is -3.084%.

Regarding `CCOC1CCN(C(=O)c2c(Cl)c3ccccc3n2C)CC1`, the “Percent Effect” value is on record as 55.05%.

In the case of `COc1ccc(CN2CC(=O)N(c3ccc(C)cc3)CC2C)cc1O` (stereo not drawn), the “Percent Effect” value is 5.464%.

Regarding `COC(=O)C(NC(=O)c1ccc(N(C)C)nc1)c1ccccc1` (stereo not drawn), the “Percent Effect” value is listed as 107.9%.

On to `Clc1ccc(N2CCN(CCCN3CCCCC3)CC2)nc1`, for which the “Percent Effect” value is given as 25.77%.

Regarding `CCCC1(CO)CCCN(c2ncnc3c2c(C)nn3C)C1` (stereo not drawn), the “Percent Effect” value is -13.93%.

Regarding `Cc1nnsc1C(=O)NCCNS(=O)(=O)c1cccs1`, the “Percent Effect” value is listed as -32.34%.

On to `Cc1ccccc1CSc1ncc(Br)c(C(=O)O)n1`, for which the “Percent Effect” value was 12.49%.

For `Cn1nc(COc2cccnc2)c2c1CCN(CC1CC1)C2.O=C(O)C(F)(F)F.O=C(O)C(F)(F)F`, the “Percent Effect” value is listed as -1.302%.

Regarding `COCCN(Cc1ccccc1)Cc1nc(-c2ccsc2)no1`, the “Percent Effect” value came to 50.54%.

Consider `Cc1noc(C)c1CN1CCO[C@H]2CNC[C@H]21.Cl.Cl`, for which the “Percent Effect” value amounted to 71.41%.

As to `CCn1nnnc1-c1cccc(NCc2nc(C)ccc2O)c1`, the “Percent Effect” value stood at 4.577%.

As for `Cc1nn(C)cc1CN1CCc2nc3sccc3c(=O)n2CC1`, the “Percent Effect” value is recorded as 50.52%.

As for `Cc1ccc(N2C[C@@H]3OCCN(Cc4c(C)noc4C)[C@@H]3C2)nn1`, the “Percent Effect” value was 2.66%.

Consider `O=C(Nc1nc2c(s1)CN(S(=O)(=O)C1CC1)CC2)c1cccc(Cl)c1`, for which the “Percent Effect” value turned out to be 52.55%.

On to `CN1CCC(Cc2cc(N(C)C)ncn2)C1` (stereo not drawn), for which the “Percent Effect” value is recorded as 2.45%.

Take `CC(C)Cn1nc(-c2ccc(C(=O)O)cc2)cc1-c1ccc(F)cc1`: the “Percent Effect” value came out at 92.09%.

For the molecule `Cc1nn(C)cc1CN1CCN(CC2(c3ccccc3)CC2)CC1`, the “Percent Effect” value is listed as 18.35%.

With `CC(NC(=O)N1CCN(c2cccs2)CC1)c1ccc(C#N)cc1` (stereo not drawn), the “Percent Effect” value is listed as 66.35%.

For `COc1cccc(O[C@H]2CCN(c3nc(C)cc(C)n3)CC[C@@H]2O)c1`, the “Percent Effect” value came to 6.067%.

`O=C(Cn1ccc2ccccc21)N1CCC(Oc2cnccn2)CC1`: the “Percent Effect” value is on record as 24.96%.

Consider `CCOC(=O)[C@@H]1[C@@H](O)C(=O)N(C)C12CCN(C(=O)OC)CC2`, for which the “Percent Effect” value is -16.14%.

For `Cl.c1ccc(CCNc2cccc(C3CCCNC3)n2)cc1` (stereo not drawn), the “Percent Effect” value is on record as 12.44%.

In the case of `CCOC(=O)NCCC(O)c1ccoc1` (stereo not drawn), the “Percent Effect” value was found to be 23.86%.

Consider `Cc1cccnc1CCNCC1(O)CCCN(CC2CCCCC2)C1=O` (stereo not drawn), for which the “Percent Effect” value came to -24.48%.

For the molecule `CNc1oc(-c2ccc(OC)c(S(=O)(=O)N3CCCC3)c2)nc1C#N`, the “Percent Effect” value was 17.45%.

Regarding `Cc1cc(CNC(=O)N2CCOC(c3ccccc3Cl)C2)no1` (stereo not drawn), the “Percent Effect” value is given as -0.6476%.

With `O=C(O)C(F)(F)F.O=C(O)C(F)(F)F.c1cc(CN2CCc3ncc(CN4CCOCC4)n3CC2)cs1`, the “Percent Effect” value worked out at -22.34%.

As to `CNc1[nH]nc(N)c1C(=O)Nc1ccc(OC)cc1`, the “Percent Effect” value was -4.193%.

`O=C(NCCCN1CCOCC1)Nc1cnc2cc(Cl)ccc2c1O`: the “Percent Effect” value is 32.37%.

With `Cc1nonc1NC(=O)CCn1cc(Br)ccc1=O`, the “Percent Effect” value is 6.093%.

For the molecule `Cc1nc(C)n(C2CCCN(C(=O)Cc3ccc4c(c3)CCC4)C2)n1` (stereo not drawn), the “Percent Effect” value is given as 13.58%.

As for `CS(=O)(=O)c1ccccc1-n1cc(NC(=O)CC(F)(F)F)cn1`, the “Percent Effect” value was determined as 18.55%.

Regarding `CC(C)NC(=O)C1(Cc2ccccc2-c2ccccc2)CCCNC1` (stereo not drawn), the “Percent Effect” value is -4.67%.

Turning to `CC(C)c1noc(CCC(=O)Nc2cc(F)ccc2F)n1`, the “Percent Effect” value was -35.92%.

As to `N#CCCCOc1cccnc1NC(=O)CC1CCCCC1`, the “Percent Effect” value is reported as -14.31%.

`CCc1nnc(CN(CC)C(=O)C2CC(=O)N(C3CC3)C2)o1` (stereo not drawn): the “Percent Effect” value is recorded as 3.101%.

Consider `CC1CCC(NS(=O)(=O)CC(=O)NCC2CCC2)CC1` (stereo not drawn), for which the “Percent Effect” value was 57.41%.

Take `COCc1ncc(CN2CCC3(CCNC(=O)CC3)CC2)cn1`: the “Percent Effect” value was 18.36%.

Regarding `CC1N(c2cnn(C)c2)C(=O)COC12CCN(Cc1ccco1)CC2.O=C(O)C(F)(F)F` (stereo not drawn), the “Percent Effect” value is on record as 2.626%.

For the molecule `Cc1cc(CN2CCCC2c2noc(C3CC3)n2)c2ccccc2n1` (stereo not drawn), the “Percent Effect” value turned out to be 12.61%.

`CN(Cc1ccc(F)cc1)CC1(O)CCN(C(=O)c2ccccn2)C1` (stereo not drawn): the “Percent Effect” value was 17.87%.

As to `Cc1ccc(-c2noc(CN3CC(n4cc(C)cn4)C3)n2)cc1`, the “Percent Effect” value was found to be 41.03%.

As for `O=C(NCCN1CCNC1=O)c1cc(-c2ccc(O)cc2)n[nH]1`, the “Percent Effect” value was 15.58%.

In the case of `Cc1cc(NC(=O)N2CCN(c3cccs3)CC2)ccc1C(N)=O`, the “Percent Effect” value is given as 3.823%.

Take `COC(=O)CCc1c(C)nc2cc(O)nn2c1C`: the “Percent Effect” value came out at -35.79%.

Regarding `CCN1CCN(Cc2c(C3CCCC3)[nH]c3ncccc23)CC1`, the “Percent Effect” value is recorded as 74.68%.

Take `CC(C)NC(=O)CCC(=O)N1CCC(c2noc3cc(F)ccc23)CC1`: the “Percent Effect” value was -48.35%.
